Compound activity (PubChem BioAssay)
Shown are actives, neighbours in structure and some others; about 6.2% of the full set was active somewhere.
KB-V1 cytotox – KB-V1 MDR subline cytotoxicity; AID 1347076; KB-V1 MDR cells viability, CellTiter-Glo, 72 h; Potency, µM (series often up to 46.1 µM), usual class: cytotoxic; 400,000 compounds, 3.4% hits; further: nearly all actives have a fitted effect of over 60% in size
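KB-V1 cells (P-gp-expressing MDR subline of KB-3-1) in phenol-red-free DMEM with 10% FBS were exposed to library compounds over a concentration series for 72 h at 37 degrees C. Viability read by CellTiter-Glo luminescence; concentration-effect curves fitted after normalization.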
KB-3-1 cytotox – kills parental KB-3-1 adenocarcinoma cells; Potency, µM (series often up to 46.1 µM), hits mostly cytotoxic; 400,000 compounds, 1.4% hits; KB-3-1 viability, CellTiter-Glo ATP luminescence, 72 h; further: nearly all actives have a fitted effect of over 60% in size
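Screening of KB-3-1 cells (DMEM, 10% FBS, phenol-red free) ran from lowest to highest compound concentration; after 72 h at 37 °C viability was read luminescently and curves fitted.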
ATXN2 expr inh – reduces ATXN2 reporter expression in HEK-293 cells; HEK-293 ATXN2-luciferase reporter, luminescence, 24 h; Potency, µM (top dose mostly 57 µM), most hits filed as inhibitors; 360,000 compounds, 0.72% hits; further: nearly all actives have a fitted effect of over 55% in size
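ATXN2-luciferase reporter cells (luciferase flanked by upstream and downstream ATXN2 gene portions) were treated 24 h at 37 °C with compounds at up to 57 uM. SteadyGlo luminescence gave expression; GF-AFC fluorescence gave viability.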
HT1080 IDH1KD tx – HT-1080 IDH1 knockdown cell toxicity (counter line) | HT-1080 IDH1 knockdown viability, ATP luminescence, 48 h | Potency, µM (series often up to 46.1 µM), most hits filed as cytotoxic | 360,000 compounds, 2% hits
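In this qHTS, HT-1080 cells depleted of IDH1 are exposed for 48 h at 37 °C to compound titrations. Toxicity is scored from CellTiter-Glo luminescence, with DMSO as full viability and medium alone as none.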
HT1080NT lethal – kills 2HG-producing HT-1080-NT fibrosarcoma cells. HT-1080-NT fibrosarcoma viability, CellTiter-Glo ATP luminescence, 48 h. Potency, µM (doses to about 46.1 µM), most hits filed as cytotoxic. 360,000 compounds, 1.6% hits;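 further: NT is the 2HG producing partner of a matched IDH1 knockdown line; nearly all actives have a fitted effect of over 55% in size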
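750 cells/well, RPMI + 5% FBS; 2 h settle, compound pin-transfer, 48 h at 37 degrees C. CellTiter-Glo 10 min RT, luminescence. Normalized to DMSO and media-only wells.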
S2 tox – cell viability loss in ATXN counter-screen | S2 cells (HEK-293 line with an ATXN2-luciferase reporter) viability, CellTiter-Fluor protease fluorescence, 24 h | Potency, µM (highest dose often 56.7 µM), hits mostly cytotoxic | 400,000 compounds, 0.49% hits | AID 651635; further: nearly all actives have a fitted effect of over 40% in size
Hits are given with their value; n = inactive; u = inconclusive; x = not tested or not shown; [ ] = dose if it differs, or a comment. The call rests on the fitted dose curve; in most records, active means well fitted curve in the direction sought with a large enough effect; inconclusive means small, poorly fitted or top-dose-only effect, or another doubt; inactive means no such curve, though single readings can be large; an effect the other way counts as inactive or inconclusive.

SMILES	KB-V1 cytotox	KB-3-1 cytotox	ATXN2 expr inh	HT1080 IDH1KD tx	HT1080NT lethal	S2 tox
CCN(CC)S(=O)(=O)c1cccc(C(=O)NC2CCCCC2)c1	18µM	n	n	u	n	n
CCOC(=O)c1c(NC(=O)c2ccco2)sc(C(=O)N2CCCC2)c1C	2.31µM	n	n	n	n	n
CCc1nc2ccccc2c(C(=O)OCc2nc3ccccc3c(=O)[nH]2)c1C	u	u	n	18.4µM	10.3µM	n
O=C1CC(c2ccccc2)CC(O)=C1C=NCc1ccccc1Cl (configuration not stated)	u	u	n	u	5.6µM	n
CC1CCN(CCOCCOc2ccc(Br)cc2Cl)CC1	23µM	u	n	n	n	u
COCCNc1nc(SCC(=O)N2CCN(c3ccccc3)CC2)nc2ccccc12	9.2µM	n	n	n	n	n
COc1ccc(S(=O)(=O)N2CCC(c3nnc(-c4ccccc4C)o3)CC2)c(OC)c1	n	n	3.55µM	x	x	7.94µM
COc1ccc(C(=O)NCc2nnc(SC)n2-c2ccccc2C)c(OC)c1OC	x	x	x	x	x	n
COc1ccc(NC(=O)c2c(-c3ccc(C)cc3)nnc3ccccc23)cc1OC	n	n	x	x	x	x
CCCN(C(=O)Cn1c(=O)oc2cc(Cl)ccc21)c1ccc(C(C)C)cc1	n	n	n	x	x	n
Cc1ccccc1OCC(=O)Nc1ccc2c(c1)OCCO2	n	n	x	n	n	n
CCOc1cccc(-c2nn3c(-c4ccco4)nnc3s2)c1	9.2µM	u	n	n	n	n
CCc1ccc(/C=C/C(=O)c2c(C)cc(C)[nH]c2=O)cc1	u	23.1µM	u	23.1µM	14.6µM	u
O=C(/C=C/c1cn(-c2ccccc2)nc1-c1cccc(Cl)c1)N1CCN(c2ccccn2)CC1	23µM	u	n	n	n	u
Cc1cc(C(=O)CN2C(=O)C(=O)N(Cc3ccco3)C2=O)c(C)n1CCc1ccc(F)cc1	15µM	18µM	n	u	u	u
Cc1ccc(C(C)CCN2CCOc3ccc(CN4CCOCC4)cc3C2)o1 (configuration not stated)	x	x	x	x	x	n
Cc1ccc(-c2ccccc2NC(=O)CCl)o1	n	n	n	n[9.24 µM]	n	n
CSc1nccc(-c2cc(Cl)c3c(c2)CC(CNC(=O)c2nonc2C)O3)n1 (configuration not stated)	x	x	x	x	x	n
C=CCn1c(SCN2C(=O)c3ccccc3C2=O)nc2ccc(Cl)cc2c1=O	16µM	u	n	n	n	n
CSCCOC(=O)c1[nH]c2c(c1C)C(=O)CC(c1ccco1)C2 (configuration not stated)	u	1.2µM	n	2.3µM	u	u
COC(=O)C1CCN(Cc2ccc3c(c2)CN(C(=O)c2ccc(-n4cnnn4)cc2)CCO3)CC1	x	x	x	x	x	n
COc1ccc(-c2csc(C(C)(O)c3ccccc3)n2)cc1OC (configuration not stated)	23µM	u	n	n	n	n
CN(CCC(=O)Nc1ccc2c(c1)OCO2)Cc1ccccc1	n	n	n	n	n	n
CCN1CCN(c2cc(C)c3cc(NC(=S)NCCCN4CCc5ccccc5C4)ccc3n2)CC1	n	n	u	20.6µM	20.6µM	x
Cc1cc(C(=O)Nc2ccccc2-c2nc(CNC(=O)c3cc4ccccc4cn3)c(C)o2)c(C)o1	x	x	x	x	x	n
CC(C)NC(=O)NC(=O)CSc1ncc(C(F)(F)F)cc1Cl	n	n	n	n	n	n
CCCCNC(=O)C[C@@H]1C[C@@]2(C(=O)OC)CC(C)(C)CC=C2N(Cc2cccc3ccccc23)C1=O	u	n	x	u	n	x
CCN1CCN(c2ccc(NC(=O)c3cc4ccccc4cc3OC)cc2C)CC1	u	15µM	u	u	u	u
C/C1=C\CCC2C(/C=C(\C)CC1)OC(=O)C2CN1CCCCC1 (configuration not stated)	u	n	n	20.6µM	u	n
